# Hit rate of the full screen: of about 310,000 compounds, about 2,200 (0.71%) showed an effect of 50% or more. The effect is printed as a negative number. What follows is part of a selection rich in strong results, with near analogues and random picks from the rest.
# Target: human ether-à-go-go-related gene (hERG) potassium channel (human, UniProt Q12809)
# Assay: primary screen, population patch clamp on CHO cells stably expressing hERG; higher = less effect of the substance
# human ether-à-go-go-related gene (hERG) potassium channel, sequence (Q12809 whole entry, looked up): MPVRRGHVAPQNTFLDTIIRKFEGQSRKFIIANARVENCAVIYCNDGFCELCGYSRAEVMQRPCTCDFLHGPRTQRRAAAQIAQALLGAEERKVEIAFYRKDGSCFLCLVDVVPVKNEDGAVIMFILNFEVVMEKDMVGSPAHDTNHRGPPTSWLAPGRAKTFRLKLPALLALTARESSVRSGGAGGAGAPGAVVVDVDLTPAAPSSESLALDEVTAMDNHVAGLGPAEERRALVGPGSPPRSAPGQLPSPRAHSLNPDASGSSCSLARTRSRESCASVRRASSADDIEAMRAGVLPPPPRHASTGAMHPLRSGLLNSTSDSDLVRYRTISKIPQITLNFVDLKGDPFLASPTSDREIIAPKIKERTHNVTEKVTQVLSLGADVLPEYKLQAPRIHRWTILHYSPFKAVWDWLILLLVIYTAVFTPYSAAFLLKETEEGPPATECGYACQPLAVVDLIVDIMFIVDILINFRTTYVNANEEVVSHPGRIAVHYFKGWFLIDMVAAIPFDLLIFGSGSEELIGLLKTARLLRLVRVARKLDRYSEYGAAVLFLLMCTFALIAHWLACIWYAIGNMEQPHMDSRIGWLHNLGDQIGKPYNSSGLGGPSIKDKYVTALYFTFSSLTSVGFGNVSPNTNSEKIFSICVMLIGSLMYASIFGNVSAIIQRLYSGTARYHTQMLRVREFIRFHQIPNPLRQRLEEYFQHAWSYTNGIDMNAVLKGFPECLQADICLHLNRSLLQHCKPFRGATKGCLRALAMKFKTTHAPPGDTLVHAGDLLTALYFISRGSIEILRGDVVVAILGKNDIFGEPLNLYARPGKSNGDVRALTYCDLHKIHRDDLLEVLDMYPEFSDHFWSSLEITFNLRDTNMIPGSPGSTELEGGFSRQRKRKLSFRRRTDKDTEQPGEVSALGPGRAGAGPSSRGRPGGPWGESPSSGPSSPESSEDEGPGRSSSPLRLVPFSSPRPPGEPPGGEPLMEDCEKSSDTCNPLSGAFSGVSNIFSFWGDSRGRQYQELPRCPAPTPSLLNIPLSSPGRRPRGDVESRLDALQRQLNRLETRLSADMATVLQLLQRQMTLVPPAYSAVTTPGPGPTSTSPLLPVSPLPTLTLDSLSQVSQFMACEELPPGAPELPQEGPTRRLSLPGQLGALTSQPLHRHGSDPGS
row,SMILES,"hERG current change (%, negative = inhibition) at 1uM [%]"
1,COc1cccc(NC(=S)N2CCN(c3ccc([N+](=O)[O-])cc3)CC2)c1,-9.45
2,O=C(NC1CC1)c1ccc2snnc2c1,6.14
3,COc1cccc(C(=O)N2CCN(C3CCCCC3)CC2)c1.O=C(O)C(=O)O,6.64
4,COc1cccc(CN(C)CC2CCCN(CCc3ccc(Cl)cc3)C2)c1OC (stereo not shown),-3.32
5,O=C(NCc1cc([N+](=O)[O-])ccc1O)c1cccnc1Sc1ccc(Cl)cc1,16.3
6,C#CCNC(=O)C1CCN(c2cc(C)nc(-c3ccccc3)n2)CC1,-8.78
7,OCC1(CCc2ccccc2)CCN(C/C=C/c2ccccc2)CC1,-86.4
8,Cn1c(=O)[nH]c(=O)c2c1nc(N1CCN(Cc3ccccc3)CC1)n2CCCc1ccccc1,-22
9,COc1ccc(/C=C/CN2CCCC(CO)(Cc3cccc(Cl)c3)C2)cc1 (stereo not shown),3.25
10,O=C(CSc1ccccc1)N1CCCC(N2CCN(c3ccccc3)CC2)C1 (stereo not shown),2.18
11,COCCNC(=O)c1cccc(OC2CCN(Cc3ccc(C(=O)OC)cc3)CC2)c1,6.44
12,COc1ccccc1NC(=O)Cn1nnc(-c2ccccc2NC(=O)c2ccco2)n1,14.7
13,Cc1nn2c(-c3ccccc3)ccnc2c1-c1ccccc1,7.57
14,Cc1nc2ccc([N+](=O)[O-])cc2c(=O)n1Cc1ccc(Cl)cc1,10.5
15,CCN(CC)CCN(C(=O)c1ccc([N+](=O)[O-])cc1)c1nc2c(OC)cccc2s1.Cl,-53.4
16,CCOC(=O)C(O)(CC(=O)Nc1ccc(Cl)cc1Cl)C(F)(F)F (stereo not shown),6.91
17,O=C(N/C(=C/c1ccc2c(c1)OCO2)C(=O)N1CCOCC1)c1cccs1,9.57
18,Cc1cc(C)c(CN2CCCC(CNC(=O)c3ccc(F)cc3)C2)c(-n2cccn2)c1 (stereo not shown),-85.4
19,O=C(O)C(=O)O.O=[N+]([O-])c1ccc(OCCCCN2CCc3ccccc3C2)cc1,-81.1
20,CN1CCN(c2ccc([N+](=O)[O-])cc2C(=O)c2ccc(Cl)cc2)CC1,-24.3
21,CCn1nnc2cc(C(=O)Nc3cc(OC)cc(OC)c3)ccc21,19.3
22,Cc1ccc2nc3c(cc(C(N)=S)c(=N)n3CCCOC(C)C)c(=O)n2c1,-65.1

row,SMILES,"hERG current change (%, negative = inhibition) at 1uM [%]"
1,O=c1[nH]c(CN2CC=C(c3ccccc3)CC2)nc2scc(-c3cccs3)c12,14.1
2,CN1/C(=C\C=N\O)C(C)(C)c2ccccc21,14.7
3,CCN1CCCC1Cn1cnc2c([nH]c3cccc(Cl)c32)c1=O (stereo not shown),-38.7
4,NS(=O)(=O)c1ccc(CNC(=O)c2cc(-c3cccnc3)nc3ccccc23)cc1,14.6
5,Cn1c([O-])c(Cc2cccc(Cl)c2Cl)c(=O)n(C)c1=O.[NH4+],17.5
6,O=C(c1ccc2nsnc2c1)N1CCN(c2ccc([N+](=O)[O-])cc2)CC1,-57.4
7,O=C(CN(C(=O)c1csnn1)c1ccc(F)cc1)NCc1ccc(F)cc1,3.44
8,Cl.OC(COCc1ccc2c(c1)OCO2)CN1CCN(Cc2ccccc2)CC1 (stereo not shown),-8.65
9,CCN1CCN(c2ccc(S(=O)(=O)N3CCOCC3)cc2NC(=O)/C=C/c2ccc(C)cc2)CC1,-4.67
10,COc1ccc(CN2CCN(Cc3ccc(C(F)(F)F)cc3)CC2)c(OC)c1.O=C(O)C(=O)O,-66.6
11,Cl.OCCN1CCN(c2nc(NCc3ccco3)c3ccccc3n2)CC1,-39.4
12,C[N+](C)(C)CCN(Cc1ccc(Cl)cc1)c1ccccn1.[I-],6.09
13,CCCCN(C(=O)c1ccc(Cl)cc1)C1CC2CCC(C1)N2C.Cl (stereo not shown),-15.6
14,CCOC(=O)C1(CCc2ccccc2)CCN(Cc2ccc(O)cc2)CC1,-86.3
15,COC(=O)C1=C(c2ccc(F)cc2OCc2ccccc2)C[C@@H]2CC[C@H]1N2C(=O)NCc1ccc(Cl)cc1,14.6
16,N#Cc1ccc(CN2CCN(C(=O)c3cccc(S(=O)(=O)N4CCCCCC4)c3)CC2)cc1,-51.3
17,O=[N+]([O-])c1ccc(NC(=S)N2CCN(c3ccc(F)cc3)CC2)cc1,13
18,COc1ccc(OCC(O)CN2CCc3ccccc3C2)cc1.Cl (stereo not shown),-2.53
19,OCC1(Cc2ccc(F)cc2F)CCCN(CCCc2ccccc2)C1 (stereo not shown),-56.1
20,CCc1cccc2c(C=C(C#N)C#N)cn(CC(=O)N3CCCC3)c12,2.04
21,COc1ccc2oc(C(=O)c3ccccc3)c(NC(=O)CN3CCN(C)CC3)c2c1,-12.2
22,COc1cc(C(=O)N2CCN(C3CCCCC3)CC2)cc(OC)c1OC.O=C(O)C(=O)O,14.5

row,SMILES,"hERG current change (%, negative = inhibition) at 1uM [%]"
1,O=C(O)C(=O)O.OC(COC(c1ccc(F)cc1)c1ccc(F)cc1)CN1CCCC(C(F)(F)F)C1 (stereo not shown),14
2,CCOc1ccc(C(=O)N2CCN(CCc3ccccc3)CC2)cc1OCC,-77.5
3,O=C(Nc1nccs1)c1nc[nH]c1C(=O)N1CCc2ccccc2C1,3.14
4,CCN1CCc2c(sc3c2c(NCc2ccco2)nc2nnnn23)C1,-69.3
5,COc1ccccc1CNC(=O)C1(c2ccc(Cl)cc2)CC1,0.547
6,COc1ccc(CN2CCN(Cc3ccccc3)CC2)c(OC)c1,-43.8
7,COCCNC(=S)Nc1ccc2nc(N3CCOCC3)cc(C)c2c1,14.9
8,OC(COc1ccc(F)cc1Cl)CN1CCc2ccccc2C1 (stereo not shown),-10.6
9,COc1ccc(OCCN2CCOCC2)cc1,20.7
10,CCOc1ccc(N2C(=O)CC(n3nc(C)cc3C)C2=O)cc1 (stereo not shown),3.53
11,O=C(Nc1ccccc1N1CCN(C(=O)c2ccccc2)CC1)c1ccccc1Cl,-29.8
12,CCN(CC)CCCN1C(=O)CSC1c1ccc2c(c1)OCO2.Cl (stereo not shown),-15.9
13,COc1ccc(-c2cc3ccccc3n2CC(O)CN2CCOCC2)cc1 (stereo not shown),2.37
14,COc1ccc(NC(=S)N(CCCN2CCCC(C)C2)Cc2cccs2)cc1 (stereo not shown),-62.4
15,CCOc1cccc(CN2CCN(CCc3ccccc3)C(CCO)C2)c1O (stereo not shown),-20.1
16,CC1CCN(S(=O)C23CC4CC(CC(C4)C2)C3)CC1 (stereo not shown),16.3
17,O=C1N(c2ccc(Cl)cc2)C(c2cccnc2)N2CCCN12 (stereo not shown),6.95
18,O=C(CN1CCCC1=O)NCCc1ccccc1,8.88
19,COc1ccccc1-c1ccc(=O)n(CC(=O)NCc2cccs2)n1,15.8
20,COc1cccc(NC(=O)CN2CCN(CC(=O)Nc3ccccc3Cl)CC2)c1,-21.1
21,CCCn1ncc(CN2CCC(C(=O)Nc3cccc(-c4cccc(F)c4)c3)CC2)c1C,-60.6
22,COc1ccc(CN2CCCC(C(=O)c3ccc(SC)cc3)C2)cc1Cn1cccn1 (stereo not shown),-68.5

row,SMILES,"hERG current change (%, negative = inhibition) at 1uM [%]"
1,COc1ccc(Cc2nnc(NC(=O)Nc3ccccc3F)s2)cc1,15.2
2,CCCCn1c(=NC(=O)c2ccco2)c(C(=O)OCC)cc2c(=O)n3ccccc3nc21,-44.1
3,CCCNC(=O)C1CC(=O)N(c2ccc(OCC(=O)Nc3cccc(C)c3C)cc2)C1 (stereo not shown),11
4,CCOC(=O)C1(CCOc2ccccc2)CCN(Cc2ccc3nonc3c2)CC1,0.31
5,O=C(O)CCN(CCC(=O)O)c1nnc(SCc2ccccc2)s1,11.7
6,CN1CCN(C(=O)c2cnn(-c3ccccc3)c2NC(=O)c2ccccc2)CC1,10.4
7,O=C1c2ccc3c4c(ccc(c24)C(=O)N1NC(=O)C(F)(F)F)CC3,10.1
8,O=S(=O)(c1ccc(OCC(O)CN2CCC(Cc3ccccc3)CC2)cc1)N1CCOCC1 (stereo not shown),-10.3
9,COCCNC(=O)c1cc2c(=O)n3cccc(C)c3nc2n1C,22.6
10,CCCCc1cc(=O)oc2c(C)c(OCC(=O)NCCN3CCOCC3)ccc12,-77.1
11,COc1cccc(-n2c(SCC(=O)NCCc3ccccc3)nnc2-c2ccoc2C)c1,-50.4
12,CC(=O)Nc1ccc(C(=O)Nc2nc(-c3cc(C)n(Cc4ccccc4)c3C)cs2)cc1,11.3
13,Cc1cc(NC(=O)Cn2nc([N+](=O)[O-])c(Br)c2C)no1,15.4
14,O=C(NCCCn1ccnc1)/C(=C\c1cccs1)NC(=O)c1ccccc1,-19.1
15,C=CCN=C1SC(C)C(=O)N1S(=O)(=O)c1ccccc1 (stereo not shown),4.31
16,Cc1c(CN(C)C)c2c(n1Cc1ccccc1)C(=O)c1ccccc1-2.Cl,-79
17,CC12CCC(=O)N1C(C(=O)OCC(=O)Nc1cc(S(=O)(=O)N3CCCCC3)ccc1Cl)CS2 (stereo not shown),11.1
18,O=C(Nc1ccc(Cl)cc1)Nc1nnc(Cc2ccc([N+](=O)[O-])cc2)s1,13.9
19,CCOC(=O)N1CCN(c2nc(-c3ccc(Cl)cc3)cs2)CC1,-8.51
20,Cc1ccc(-n2[nH]c(C)c(/C=N/Nc3ccc([N+](=O)[O-])cc3[N+](=O)[O-])c2=O)cc1C,9.38
21,CC(C)c1nc2sc3c(c2c(=O)o1)CCCC3,9.49
22,Cl.O=C(NCCN1CCOCC1)c1ccc(Cl)c(S(=O)(=O)N2CCCCCC2)c1,-10.3

# Reference: paper PMC4336329 (PLoS ONE, 2015)
